Measured values from PubChem BioAssay (Tox21).
Active and inactive are the calls of the source. The call rests on the fitted dose curve; in most records, active means well fitted curve in the direction sought with a large enough effect in the repeat runs; inconclusive means weak or mixed curves; inactive means flat fitted curve, though single readings scatter.

Test: qHTS assay to test for compound auto fluorescence at 590 nm (red) in HepG2 cells (AID 720674)
Conditions: HepG2 autofluorescence, red 540/590 nm, 1 h; series mostly up to 91.3 µM; fluorescence, relative to Rose Bengal: at the top concentration
Excerpt: U.S. Tox21 Program National Center for Advancing Translational Sciences [NCATS] NIH Chemical Genomics Center [NCGC] U.S. Environmental Protection Agency [EPA] National Institutes of Environmental Health Sciences [NIEHS] National Toxicology Program [NTP] U.S. Food and Drug Administration [FDA] Tox21 Assay Overview: Compound auto fluorescence often interferes with screening of the compound library against various biological targets and signaling pathways. Some of these compounds may have fluorophoric properties. Such properties may interfere with the assay outputs resulting in false positives and/or negatives. To decrease such complications and ensure the compound activities are relevant in terms of biological response, the Tox21 10K compound library was screened for auto fluorescence. From the fluorophores used as reporter signals in our screening assays, the auto fluorescence equivalencies of compounds against three fluorophores have been evaluated: Triamterene, Fluorescein and Rose Bengal sodium for blue, green and red fluorescence, respectively. The fluorescence intensities were measured using Excitation/Emission wavelengths at 405/460nm, 485/535nm and 540/590nm for blue, green and red labels, respectively. This assay includes the red fluorescence data.
Tox21 Assay Protocol Summary: 2,000 HepG2 cells in 5 uL of culture medium (MEM containing 10% FBS) per well were dispensed into black wall/clear bottom 1536-well plates using a Multidrop Combi Dispenser (ThermoFisher Scientific, Waltham, MA). The assay plates were incubated overnight at 37 C to allow cell attachment to the well bottom, followed by the transfer of 23 nL compound or DMSO vehicle by a pintool work station (Kalypsys , San Diego, CA). After the assay plates were incubated for 1 hr at 37 C and 5% CO2, fluorescence intensities in the assay plates were measured by an Envision (PerkinElmer, Shelton, CT) plate reader using three labels for measuring blue, green and red fluorescence at […] 460, 535 and 590 nm respectively.
On the % scale 0 is the no-effect control and ±100 the full control effect.

Row | SMILES | fluorescence, relative to Rose Bengal | outcome
1 | O=c1[nH]c(=O)c2cn[nH]c2[nH]1 | 0.0035% (inactive) | 
2 | O=C(O)Cc1ccccc1Oc1ccc(Cl)cc1Cl | -0.0344% [at 46 µM] (inactive) | 
3 | CC/C=C\CCOC(=O)c1ccccc1 | 0.383% (inactive) | 
4 | O=C1c2ccccc2C(=O)N1CO | 0.11% [at 95.7 µM] (inactive) | 
5 | NC[C@H]1O[C@H](O[C@H]2[C@H](O)[C@@H](O[C@H]3O[C@H](CO)[C@@H](O)[C@H](N)[C@H]3O)[C@H](N)C[C@@H]2N)[C@H](N)[C@@H](O)[C@@H]1O |  | inactive
6 | C=CCON/C(CCC)=C1\C(=O)CC(C)(C)C(C(=O)OC)=C1O | -0.0176% (inactive) | 
7 | CCC(C)c1nccnc1OC (stereo not given) | 0.0061% (inactive) | 
8 | BrCCOc1ccccc1 | -0.113% (inactive) | 
9 | CC(C)(C)C(=O)CCc1ccc(Cl)cc1 | 0.0466% (inactive) | 
10 | O=C1CC2(CCCC2)CC(=O)N1CCNCC1COc2ccccc2O1 (stereo not given) | 0.405% [at 46 µM] (inactive) | 
11 | CCNC(=O)C(C)OC(=O)Nc1ccccc1 (stereo not given) | 0.0451% (inactive) | 
12 | c1coc(Cn2cccc2)c1 | -0.0015% (inactive) | 
13 | CCN1CCN(C(=O)N[C@@H](C(=O)N[C@@H]2C(=O)N3[C@@H]2SC(C)(C)[C@H]3C(=O)O)c2ccccc2)C(=O)C1=O | -0.0165% [at 46 µM] (inactive) | 
14 | NS(=O)(=O)c1cc2c(cc1C(F)(F)F)NCNS2(=O)=O | 0.362% [at 18.6 µM] (inactive) | 
15 | CC(C)(O)c1ccc(C(C)(C)O)cc1 | 0.11% (inactive) | 
16 | C[C@H]1COc2c(C3(N)CC3)c(F)cc3c(=O)c(C(=O)O)cn1c23 | -0.356% [at 46 µM] (inactive) | 
17 | Cc1ccc2ccccc2n1 | -0.0429% (inactive) | 
18 | Cc1ccccc1C#N | -0.0807% (inactive) | 
19 | O=P(O)(O)C(O)(Cc1cccnc1)P(=O)(O)O | -0.0152% [at 46 µM] (inactive) | 
20 | CC(C)(Sc1cc(C(C)(C)C)c(O)c(C(C)(C)C)c1)Sc1cc(C(C)(C)C)c(O)c(C(C)(C)C)c1 | 0.757% [at 18.6 µM] (inactive) | 

Row | SMILES | fluorescence, relative to Rose Bengal | outcome
21 | CCCCCCCC(=O)N(C)C | 0.009% (inactive) | 
22 | CC(=O)Nc1ccc(S(=O)(=O)Nc2cc(C)on2)cc1 | 0.177% [at 46 µM] (inactive) | 
23 | CN1CCN(C(=O)C2CCCCC2)CC1 | 0.258% [at 46 µM] (inactive) | 
24 | N#CC1(N)CCCCC1 | 0.0154% [at 95.7 µM] (inactive) | 
25 | COC(=O)N/N=C/c1c[n+]([O-])c2ccccc2[n+]1[O-] | 0.701% [at 46 µM] (inactive) | 
26 | C/C(Cl)=C/CCl | 0.117% [at 95.7 µM] (inactive) | 
27 | CC1=C(O)C(=O)CO1 | -0.143% (inactive) | 
28 | C[C@]12C=CC(=O)C=C1[C@@H](F)C[C@@H]1[C@@H]2[C@@H](O)C[C@@]2(C)[C@H]1CC[C@]2(O)C(=O)CO |  | inactive
29 | NNC(=O)CCCCC(=O)NN | 0.0511% (inactive) | 
30 | C/C=C(\C)C(=O)OC/C=C(\C)CCC=C(C)C | -0.0174% (inactive) | 
31 | CCCC(C)C(O)CC (stereo not given) | -0.036% (inactive) | 
32 | C=CCn1cc[n+](C)c1 | -0.0134% [at 95.7 µM] (inactive) | 
33 | CCC(C)(C)C | 0.131% [at 95.7 µM] (inactive) | 
34 | CCCOc1ccc(C(=O)OCCN(CC)CC)cc1N | -0.0809% [at 46 µM] (inactive) | 
35 | CCCCCCCCCCCCCCBr | 0.187% [at 95.7 µM] (inactive) | 
36 | CC(=O)Oc1ccc(C(C)=O)cc1 | -0.0247% [at 95.7 µM] (inactive) | 
37 | c1cc2ccc3ccc4ccc5cccc6c(c1)c2c3c4c56 | 0.113% [at 3.72 µM] (inactive) | 
38 | CCOC(=O)CC(C(C)=O)C(C)=O | -0.475% (inactive) | 
39 | CC/C=C/CCCCCCCCCCOC(C)=O | -0.0372% (inactive) | 
40 | C=CC(=O)OCCOCCOCC | 0.0948% (inactive) | 
